# Laboratory results: the supplement of paper PMC11417369
# The full ranking holds about 25,000 sequences; the median of “ln(normalized median fluorescence intensity)” is about 9.7, and the highest 2% start at about 11. This excerpt belongs to a sample that is enriched for the highest values.
# Tested on: PfAP2-HC AP2 domain (GST-tagged)
# Test: gcPBM binding intensity (ln(normalized median fluorescence intensity)); higher = stronger DNA binding
# Procedure, shortened: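 Using an Agilent 4 × 180k array, primer-extended double-stranded 36-bp intergenic genomic probes and negative controls were exposed for 1 h to GST-fused P. falciparum DNA-binding domains expressed in E. coli. Binding was carried out in 1× PBS with 1% milk, 0.2 mg/ml BSA, 0.5% salmon testes DNA and 0.03% Triton X-100, and protein was detected with Alexa488 anti-GST antibody and a 488 nm scan. Binding intensity is the highest Masliner-normalised natural-log median intensity across replicate spots of either probe orientation.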
row,Sequence,gcPBM binding intensity (ln)
1,CAATATATTTGATTTACACACTTACAATGTATATAA [CACACA_site2994],9.55
2,ATAATAAGCAAACACACACACACAAAAAAAAAAAAA [CACACA_site720],11.6
3,ACATATATATATATATATATATATATATATAGATAG [CACACA_negctrl_site783],9.92
4,TATATATCAAGACACACACACATATATTTATTTATA [CACACA_site7733],11.2
5,CTTATATAATTCGATAGTACATATTTTTATATATAT [XGTACX_site4045],9.68
6,AAAAAAAAAAAACATACACACACATATATATATATA [CACACA_site8452],10.7
7,CGTAGCCGCACTAACACACACAAATATACGCAATCA [CACACA_site2898],10.1
8,ATCTTGAAGATTATTTGTACACAAAAGTTAAAATAT [XGTACX_site242],9.47
9,ATTTTATATACACTTTGTACTTATTTTATTCTTCTT [XGTACX_site4200],9.93
10,TATATATATATATATATATATATTTTTATTATATAT [XGTACX_negctrl_site89],9.89
11,ATATATATATAATGAAGTACGAAAAAATAAGAAATG [XGTACX_site4001],9.9
12,AACAAATACGAACACACACACACACTAAAAAAAAAA [CACACA_site6386],10.8
13,TTTTTATTTGGTTGTGTACACATATATATATATATA [CACACA_site5844],9.84
14,AAAAAAAAAAAATGTGCACACGCGTACAGACAAAAA [CACACA_site2005],10.3
15,ATAATTCATGTTTAGTGTACAAAAAATTAAAGCAAC [XGTACX_site8891],9.87
16,TATTATTATTTTATGGTGCAAAAAAAAAAAAAAAAA,8.83
17,TTTTTTTTTCTCCATACACACTTGATAAAACTTTTT [CACACA_site4512],9.64
18,TACCAAAATAGACACACACACAAAATATGTAAATAT [CACACA_site6963],11
19,GATTTATACAAATATGTACACACTAAATATATATTA [CACACA_site455],9.83

row,Sequence,gcPBM binding intensity (ln)
1,TATACCTATAGACACACACACATAAATAGATATATA [CACACA_site6748],11.1
2,AATATAAGCAAATACACACACACATATATATATATA [CACACA_site3805],10.7
3,TATGGTATATACAACACACACACATATGTATATATA [CACACA_site927],10.9
4,CATACACCCGGACACACACACACACCCATATATAAT [CACACA_site4494],10.5
5,TAAGAAATAAATAGTACACACATAGACACACGCACA [CACACA_site6821],10.7
6,TTATATATAGATCACACACACACACCGGTTTTAAAA [CACACA_site4220],11.2
7,TTATAAAATGGGCAAACACACACAAAAAAAAGATAT [CACACA_site8476],10.9
8,AATTCAAATATAAATACACACACATAGCTACAAAAT [CACACA_site9386],10.3
9,AGAAAAAAAAAACACACACACACACCCTCAATATAA [CACACA_site39],10.5
10,AAAGTTACATTCGACACACACATAACAACTAAATAA [CACACA_site3419],10.1
11,ATAGACAGCGCACAAACACACAAACACCCACCCACA [CACACA_site8043],10.1
12,TAAATCCGCACGCACACACACATATTAATAAAAAAA [CACACA_site7800],10.5
13,CACAAAAATAAACACACACACATATATATTTATTAT [CACACA_site5923],11.1
14,AGAGAATAAATATAAAGTACATATATAAATATATAT [XGTACX_site5055],9.7
15,TTTCTTTTTCGATATACACACTGTATGTGTCTAAAA [CACACA_site6054],9.95
16,ATAATGAAAAGGAACATACACACCCCATATAAATAT [CACACA_site3442],10.3
17,ATACATCAAGGACACACACACACACGCACACGCACA [CACACA_site6310],10.7
18,CAAAAAAACAAACACACACACACACCGATATATATA [CACACA_site9218],10.5
19,ATAAAACAAAAATATAAACACACATACATTGGTTTT [CACACA_site8809],10.1

row,Sequence,gcPBM binding intensity (ln)
1,TATACAGATATATATACACACATATATATAAATACA [CACACA_site4383],9.97
2,CGTATTTATATAATTACACACCATATTTTAATTATT [CACACA_site5960],9.76
3,CATATTCCCCCCCACACACACACACCCATACATACC [CACACA_site2303],10.6
4,TTTCTAAGAAAAAAAAAAAAAAAAAAAAAGATACAA [GTGCAC_negctrl_site525],9.24
5,TTGTATATATTTATATGTACATATATTACTTTTGCT [XGTACX_site2449],9.83
6,TTCTTTTCTTCTACATGTACAAATATTATATATATA [XGTACX_site2996],9.97
7,ATTAAATACATTAACACACACACAAATAAATACATA [CACACA_site5583],10.4
8,TTAAAATTTTTCAAAAGTACATAAATAATATATATT [XGTACX_site4694],9.32
9,AAATTTGGCAAACACACACACACACCCACAGAGACA [CACACA_site4490],11.3
10,TGAAAATGGGAACCGTGTACAGGGCAGTTATAGGGG [XGTACX_site2950],9.87
11,TATATATTTTTATGTGTGCACTGTTTCATAAAAGAA,9.61
12,ATACATCAAGGACACACACACACACCCACACCCACA [CACACA_site8013],11.1
13,TTTAAGCAAAAACACACACACATATATATATATATA [CACACA_site349],11.1
14,TTTTAATTAAAACACACACACACATATATATATATA [CACACA_site2291],10.6
15,AATCCTTACGAACACACACACACGAATAAATAAAAA [CACACA_site6363],10.8
16,GAAAATTTATATTGCACACATAGGGAATAAAAAAAA [CACACA_site2146],9.99
17,AAACAATTTAGACATACACACAAAAATAATATTATA [CACACA_site384],10.3
18,CATATACTCGGACACACACACACACCGACAAAAAAA [CACACA_site4433],11.1
19,TATTTATAGATATATACACACATATTTATATTTATA [CACACA_site6441],9.78
